SMN2 splice enh: qHTS Assay for Enhancers of SMN2 Splice Variant Expression; HEK293 SMN2-luciferase splicing reporter, luminescence, 30-36 h; Potency, µM (titrated, usually from 46.1 µM), for inactives: at the top dose activity change, positive = activation, actives largely listed as activators; 2.8% of 210,000 active; also: % of control where 0% means no effect; nearly all actives have a fitted effect of over 55% in size
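qHTS luciferase splicing reporter: luminescence rises when SMN2 exon 7 is included in transfected HEK293 cells. Compound exposure lasted 30-36 h at 37C, with 4.5 mM final sodium butyrate as control, followed by a ONE-Glo read.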
Rab9 promoter act: qHTS Assay for Rab9 Promoter Activators | Huh7 Rab9 promoter-luciferase reporter, luminescence, 24 h | Potency, µM (titrated, usually from 9.22 µM), for inactives: at the highest dose activation, negative = inhibition, usual class: activators | 2.8% of 320,000 active; also: % of control where 0% means no effect; nearly all actives have a fitted effect of over 60% in size
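Huh7 reporter line, Rab9 promoter upstream of luciferase. Compound exposure 24 h at 37 °C in reduced-serum medium with 10% FBS. Read-out: luminescence.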
Luc counter: Counterscreen for Luciferase (Kinase-Glo TM) Inhibition | Luciferin 4-monooxygenase (Photuris pensylvanica), Q27757 | Kinase-Glo luciferase, ATP luminescence, 8 min | Potency, µM (top dose mostly 38.3 µM), for the others: at the top dose activity change, negative = inhibition, hits mostly inhibitors | 0.28% of 200,000 active | AID 1379, 2008; also: % is scaled to controls: 0 for no effect and ±100 for the full control effect; nearly all actives have a fitted effect of over 60% in size
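Substrate mix (final 50 mM imidazole pH 7.2, 50 mM KCl, 7 mM MgCl2, 10 uM ATP, 0.01% Tween 20, 0.05% BSA) plus pin-tool compound, then Kinase-Glo detection mix; 8 min ambient, luminescence read.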
NPC1 promoter act: qHTS Assay for NPC1 Promoter Activators | Huh7 NPC1 promoter luciferase reporter, 24 h | Potency, µM (titrated, usually from 9.22 µM), without a hit: at the highest dose activation, hits mostly activators | 2.4% of 320,000 active | AID 485313, 2010; also: % of control where 0% means no effect; nearly all actives have a fitted effect of over 60% in size
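Readout is luciferase luminescence, reflecting NPC1 promoter activation in stably transfected Huh7 cells after 24 h compound exposure at 37 °C in reduced-serum medium with 10% FBS.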
FLuc modulator: qHTS profiling assay for firefly luciferase inhibitor/activator using purifed enzyme and Km concentrations of substrates (counterscreen for miR-21 project) | AID 588342, 2011 | purified FLuc, Km substrates, luminescence inhibition | 6.9% of 360,000 active | Luciferin 4-monooxygenase (Photinus pyralis), P08659 | Potency, µM (top dose mostly 57.5 µM), for the others: at the top dose activity change, negative = inhibition, usual class: inhibitors;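 also: plate controls were vehicle for no effect and reference inhibitor for full effect; nearly all actives have a fitted effect of over 55% in size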
Target sequence (P08659 whole entry, looked up): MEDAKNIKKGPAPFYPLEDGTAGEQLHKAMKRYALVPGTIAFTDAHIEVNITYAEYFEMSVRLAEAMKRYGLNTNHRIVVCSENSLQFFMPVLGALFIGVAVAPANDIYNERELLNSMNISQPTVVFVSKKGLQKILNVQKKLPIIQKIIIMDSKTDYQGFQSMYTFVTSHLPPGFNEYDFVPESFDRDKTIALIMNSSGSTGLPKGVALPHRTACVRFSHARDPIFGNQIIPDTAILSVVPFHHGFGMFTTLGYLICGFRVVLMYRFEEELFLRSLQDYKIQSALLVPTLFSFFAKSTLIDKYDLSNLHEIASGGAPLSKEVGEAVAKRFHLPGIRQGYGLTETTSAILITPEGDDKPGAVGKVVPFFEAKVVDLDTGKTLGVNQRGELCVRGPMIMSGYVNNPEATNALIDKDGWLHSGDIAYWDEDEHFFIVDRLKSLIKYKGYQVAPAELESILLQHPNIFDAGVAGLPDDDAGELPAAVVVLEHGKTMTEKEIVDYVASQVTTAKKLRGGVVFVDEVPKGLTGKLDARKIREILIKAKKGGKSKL
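Purified P. pyralis luciferase (10nM final) with 10uM D-luciferin and 10uM ATP (Km levels) in 50mM Tris acetate pH 7.5, 10mM Mg acetate, 0.01% Tween-20, 0.05% BSA; qHTS 6-point titration, ~60 µM downward; luminescence read.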
ELG1 genotox: qHTS screen for small molecules that induce genotoxicity in human embryonic kidney (HEK293T) cells expressing luciferase-tagged ELG1; Potency, µM (top dose mostly 46 µM), for the others: at the top dose activity change, positive = activation, most hits filed as activators; 1.3% of 330,000 active; HEK293T ELG1-luciferase reporter, luminescence, 16 h; also: % of control where 0% means no effect; nearly all actives have a fitted effect of over 60% in size
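16 hr compound incubation (37 °C, 5% CO2) of HEK293T cells carrying luciferase-tagged ELG1; luciferase then measured by ONE-Glo luminescence after 30 min at RT.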
Starred values were filed as active, the others as inactive; ? = inconclusive; . = no result shown; [ ] = another dose, or the depositor's remark. Hits are enriched below; roughly 7.3% of the tested compounds scored in any of these assays. Calls follow the shape of the dose curve; as a rule, active = well fitted curve in the direction sought with a large enough effect; inconclusive = small, poorly fitted or top-dose-only effect, or another doubt; inactive = no such curve, though single readings can be large; an effect the other way counts as inactive or inconclusive. Potency is read from the fitted curve at half-maximal effect.

SMILES	SMN2 splice enh	Rab9 promoter act	Luc counter	NPC1 promoter act	FLuc modulator	ELG1 genotox
O=C1C(c2ccnc3ccccc23)=C(O)c2ccccc21	0.398µM*	?	?	2.51µM*	0.107µM*	?
Cc1nnc2sc(SCc3ccccc3)nn2c1=O	7.3%	-5.8%	-0.3%	1.0%	0.1%	2.7%
COc1ccccc1NC(=O)c1ccc(COc2ccc3c(c2)CCC3)cc1	11.2µM*	23.7%	4.0%	20.6%	-2.1%	6.7%
CCOC(=O)N1CCN(S(=O)(=O)c2ccc(C(=O)Nc3nc4ccccc4s3)cc2)CC1	-16.2%	-5.6%	0.7%	-0.2%	-0.1%	-0.6%
COc1ccc(-c2[nH]n(-c3ccc([N+](=O)[O-])cc3)c(=O)c2C=NCc2ccc(F)cc2)cc1	2.2%	-3.3%	0.5%	-1.3%	0.1%	2.3%
CCOC(=O)c1ccccc1NC(=O)N1CCN(Cc2cc(=O)n3nc(-c4ccccc4)sc3n2)CC1	.	.	.	.	5.8%	.
O=C(O)CCCN1C(=O)c2cccc3cccc(c23)C1=O	.	2.6%	.	-2.7%	-0.6%	-0.2%
COc1ccc(OC)c(-c2csc(NC(=O)Cc3ccc(F)cc3)n2)c1	.	-2.0%	.	-6.3%	16.9µM*	-12.8%
CCN(CC)c1cc2c(cc1F)c(=O)c(S(=O)(=O)c1ccc(C)cc1)cn2Cc1ccc(F)cc1	.	.	.	.	-2.1%	.
Cc1cc(O)c(C=Nc2ccc(N3CCOCC3)cc2)c(C)c1Cl	.	5.0%	.	0.4%	4.78µM*	-1.1%
O=c1c2ccccc2nc(COc2ccccc2)n1/N=C/c1ccc(O)cc1O	.	-2.8%	.	-3.1%	16.9µM*	-2.9%
CC(=O)Nc1ccc(/C=N/Nc2nncc3ccccc23)cc1	.	1.12µM*	.	2.82µM*	12µM*	15.4%
Cc1ccc(NC(=O)c2ccc(Cl)cc2Cl)c(C(=O)c2ccccc2)c1	-28.8%	.	.	.	0.0%	.
O=C(Nc1ccccc1C(F)(F)F)c1noc2c1CCCCC2	11.2µM*	.	.	.	2.69µM*	.
O=C(O)c1ccc(CNCc2ccccc2Cl)s1	-2.2%	.	.	.	-16.8%	.
COC(=O)/C(=C\c1cc(OC)c(OC)c(OC)c1)c1nc2ccccc2[nH]1	-99.2%	-4.3%	0.2%	-9.5%	?	-5.5%
C/C(=N\OC(=O)NC1CCCCC1)c1sc(-c2ccccc2)nc1C	-54.7%	-6.6%	-3.7%	9.1%	?	-0.1%
CCOc1ccc(-n2c(=O)c3c(C)c(C)sc3n(CC(=O)c3ccccc3)c2=O)cc1	-0.2%	.	.	.	-0.4%	.
C=C[C@]1(C)C[C@H](OC(=O)CO)[C@]2(C)C3C(=O)CC[C@]3(CC[C@H]2C)[C@H](C)[C@H]1O (some centres not stated)	0.9%[9.22 µM]	.	1.2%[7.66 µM]	.	.	.
Cc1nn(C)c(C)c1NC(=O)c1ccccc1NC(=O)Nc1ccccc1	.	1.1%	.	-2.4%	16.9µM*	-1.1%
Cc1ccsc1/C=N/NC(=O)c1sccc1C	11.2µM*	3.16µM*	?	2.51µM*	5.36µM*	?
COc1ccc(Cc2nc3ccc(C(=O)NCC(C)(C)OC)cc3o2)cc1	.	3.55µM*	.	3.55µM*	19µM*	?
COc1ccc(NC(=O)CN(C)C(=O)c2ccc(-c3ccccc3Cl)o2)cc1	.	0.1%	.	-1.2%	23.9µM*	12.4%
CC1CCN(CC2CCN(C(=O)Nc3ccc(Br)cc3F)CC2)CC1	.	.	.	.	-7.3%	.
Cc1oc2ccc(O)c(CN3CCCC3)c2c1C(=O)Nc1cccc(Cl)c1C	7.0%	.	.	.	-1.8%	.
SMILES	SMN2 splice enh	Rab9 promoter act	Luc counter	NPC1 promoter act	FLuc modulator	ELG1 genotox
CCOc1cc(C(=S)N2CCCC2)ccc1OCc1ccccc1	.	0.6%	.	-0.9%	2.7%	0.2%
COc1cccc(-c2nn(-c3ccc(C)cc3)cc2C(=O)NCC2CCCO2)c1 (configuration not stated)	.	13.0%	.	-1.2%	9.53µM*	-5.1%
O=C(Nc1ccccn1)c1cccc(S(=O)(=O)N2CCCc3ccccc32)c1	.	-4.6%	.	-3.3%	-1.6%	-2.7%
CC(/C=C/C=C(C)/C=C/C(=O)O)=C\C=C\C=C(C)\C=C\C=C(C)\C=C\C(=O)O	15.9%	.	.	.	.	.
CCCCN(C)CCCNC(=O)Cn1ncc2c3ccccc3n(Cc3cccc(Cl)c3)c2c1=O	6.5%	.	.	.	-6.5%	.
O=C(Nc1ccccc1)c1ccc(CSc2ccccn2)cc1	22.4µM*	1.58µM*	11.2µM*	1.26µM*	2.13µM*	?
CCc1ccc(NC(=O)Nc2cn(C)c(=O)c3ccccc23)cc1	.	.	.	.	-2.9%	.
Cc1cccc(NS(=O)(=O)c2ccc3c(c2)CC(C)N3C(=O)C2CCC2)c1C (configuration not stated)	.	.	.	.	-20.1%	.
CCOc1ccc(-n2nc3ccc(NC(=O)CC)cc3n2)cc1	.	?	.	?	2.69µM*	16.5%
Cc1cc(=O)n2nc(N3CCC(C(=O)Nc4ccc(C(C)C)cc4)CC3)sc2n1	-8.1%	.	.	.	-11.5%	.
COc1ccccc1OCCC(=O)Nc1ccc2c(c1)OCO2	.	.	.	.	.	0.9%
COc1ccc2[nH]c3c(c2c1)CCn1c-3nc2ccccc2c1=O	1.58µM*	0.251µM*	-4.2%	0.199µM*	0.477µM*	?
CCOc1ccc(N2C(=O)c3cccnc3C2Nc2ccc(F)cc2)cc1 (configuration not stated)	-8.4%	0.1%	-0.9%	3.1%	-9.3%	0.3%
Cc1ccc(NCc2ccccc2-c2nnc(-c3ccccc3Cl)o2)cc1Cl	-1.5%	.	.	.	?	.
O=C(NCc1ccccc1F)C1CCCN(C(=O)N2CCOc3ccccc32)C1 (configuration not stated)	.	.	.	.	-0.7%	.
CN(c1nnc(NC(=O)Nc2ccccc2C(F)(F)F)s1)C1CCCCC1	.	.	.	.	-5.4%	.
COc1cccc(NC(=O)c2ccn(C)n2)c1	14.1µM*	2.82µM*	?	?	?	?
CSc1nc2ccc(NC(=O)c3ccc(Cl)s3)cc2s1	.	2.82µM*	.	2µM*	1.9µM*	?
COc1cccc(NC(=O)Nc2ccc3c(c2)OCO3)c1	.	1.41µM*	.	2µM*	7.57µM*	?
Cn1c(C(=O)Nc2ccc3c(c2)OCO3)cc2sccc21	12.6µM*	1.58µM*	-4.4%	1.41µM*	3.38µM*	?
Cc1ccnc(NC(=O)c2ccc(S(=O)(=O)N3CCCCCC3)cc2)c1	.	26.7%	.	16.1%	8.49µM*	11.3%
COc1ccc(CCNC(=O)C(=O)NCC(c2ccc3c(c2)OCO3)N2CCOCC2)cc1 (configuration not stated)	.	.	.	.	-1.4%	.
N#C/C(=C\c1ccccc1)C(=O)Nc1nncs1	.	9.4%	.	-2.1%	19µM*	0.2%
